# Records with an inconclusive call do not appear. The source made the active and inactive calls. Unless noted, calls follow the shape of the dose curve; as a rule, active = well fitted curve in the direction sought with a large enough effect; inconclusive = small, poorly fitted or top-dose-only effect, or another doubt; inactive = no such curve, though single readings can be large; an effect the other way counts as inactive or inconclusive.
# Assays:
# [1] = target: Lysosomal acid glucosylceramidase (Homo sapiens) (UniProt P04062); assay: Glucocerebrosidase-p2 (AID 348; in the data active = potency below about 10 µM; also: potency is read from the fitted curve at half-maximal effect); conditions: purified GBA, blue fluorogenic substrate, 40 min
# Sequence of Lysosomal acid glucosylceramidase (Homo sapiens) (P04062 whole entry, looked up): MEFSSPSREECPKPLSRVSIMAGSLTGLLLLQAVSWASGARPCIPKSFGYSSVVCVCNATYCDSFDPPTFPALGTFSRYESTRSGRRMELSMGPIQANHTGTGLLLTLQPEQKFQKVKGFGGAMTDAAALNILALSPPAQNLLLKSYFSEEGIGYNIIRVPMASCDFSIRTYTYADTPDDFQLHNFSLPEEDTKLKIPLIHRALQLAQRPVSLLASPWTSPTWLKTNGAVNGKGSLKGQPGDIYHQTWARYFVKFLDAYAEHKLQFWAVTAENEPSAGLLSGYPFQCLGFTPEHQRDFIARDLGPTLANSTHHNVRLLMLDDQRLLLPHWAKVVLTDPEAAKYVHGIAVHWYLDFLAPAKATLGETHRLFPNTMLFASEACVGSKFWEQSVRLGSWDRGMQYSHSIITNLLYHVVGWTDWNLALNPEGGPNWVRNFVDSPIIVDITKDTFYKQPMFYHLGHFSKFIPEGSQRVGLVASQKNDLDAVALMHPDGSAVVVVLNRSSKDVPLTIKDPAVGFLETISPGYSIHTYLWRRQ
# Method in brief: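 Compounds titrated from 0.6 nM upwards against 0.2 nM enzyme in pH 5.9 citric acid/KH2PO4, taurocholate, tween-20; blue fluorogenic substrate 80 uM, 40 min room temperature, stopped and read Ex 365/Em 440 for AC50.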
# [2] = NFAT Signaling Pathway (AID 444; active = well fitted curve in either direction with a large enough effect, not every such curve was filed as active;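 also: carbachol stimulus at about its EC50 of 1 µM final; % is scaled to controls: 0 for no effect and ±100 for the full control effect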); conditions: Jurkat NFAT-bla M1, carbachol, beta-lactamase ratio, 5 h; at 7.69 µM (top of the series) unless noted
# Method in brief: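 Read-out: CCF4 FRET ratio (460 nm/530 nm) after 1 h RT dye loading, used for %activity and AC50 from titration series. Cells: Jurkat NFAT-β-lactamase/M1 line, treated with compound plus 1 uM carbachol for 5 h, 37 °C.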
# [3] = Stat Signaling Pathway (AID 446; active = well fitted curve in either direction with a large enough effect, not every such curve was filed as active;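 also: ME-180 cervical cancer cells given 40 pM IL-6 alongside compound; SIE-controlled beta-lactamase reporter measured as 460/530 nm FRET emission ratio; % is scaled to controls: 0 for no effect and ±100 for the full control effect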); conditions: ME-180 SIE beta-lactamase reporter, IL-6 stimulated, 5 h; at 7.69 µM (top of the series) unless noted
# Method in brief: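 Reporter line: ME-180 cervical carcinoma, SIE-beta-lactamase. Treatment: compound with 40 pM IL-6, 5 hrs, 37 C, in low-serum OPTI-MEM with 10 mM HEPES pH 7.3. Detection: 460/530 nm fluorescence.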
# [4] = target: Glucocorticoid receptor (Homo sapiens) (UniProt P04150); assay: GR-GFP Redistribution (AID 450;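 active = compounds whose dose series gives a full or clear partial fitted curve of increased nuclear translocation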; also: potency is read from the fitted curve at half-maximal effect); conditions: U2OS GR-GFP nuclear translocation, laser cytometry, 2 h
# Sequence of Glucocorticoid receptor (Homo sapiens) (P04150 whole entry, looked up, the tested form may be a part): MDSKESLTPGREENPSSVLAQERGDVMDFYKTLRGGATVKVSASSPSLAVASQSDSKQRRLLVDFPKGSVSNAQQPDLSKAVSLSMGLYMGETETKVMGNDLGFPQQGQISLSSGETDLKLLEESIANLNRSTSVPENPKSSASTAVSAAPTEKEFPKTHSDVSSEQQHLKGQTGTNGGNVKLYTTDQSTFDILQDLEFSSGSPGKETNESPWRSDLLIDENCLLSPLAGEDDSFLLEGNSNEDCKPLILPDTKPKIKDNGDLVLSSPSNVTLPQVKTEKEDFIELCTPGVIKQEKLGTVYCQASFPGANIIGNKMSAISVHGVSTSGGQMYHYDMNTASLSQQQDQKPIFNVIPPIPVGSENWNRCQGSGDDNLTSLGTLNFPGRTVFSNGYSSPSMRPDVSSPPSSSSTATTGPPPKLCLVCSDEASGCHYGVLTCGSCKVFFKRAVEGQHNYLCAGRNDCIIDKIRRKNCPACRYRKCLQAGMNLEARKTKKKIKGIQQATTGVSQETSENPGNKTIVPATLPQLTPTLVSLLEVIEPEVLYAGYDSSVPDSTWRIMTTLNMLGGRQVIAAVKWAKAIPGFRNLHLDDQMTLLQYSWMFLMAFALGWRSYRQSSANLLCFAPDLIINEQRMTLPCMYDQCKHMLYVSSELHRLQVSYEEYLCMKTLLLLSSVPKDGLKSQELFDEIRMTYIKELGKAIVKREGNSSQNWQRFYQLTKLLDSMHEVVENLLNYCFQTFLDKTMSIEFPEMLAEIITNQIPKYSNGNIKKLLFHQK
# [5] = target: Glucocorticoid receptor (Homo sapiens) (UniProt P04150); assay: GR-EFC Redistribution (AID 451; calls by dose curve; also: potency is read from the fitted curve at half-maximal effect); conditions: CHO-K1 GR-EFC translocation, beta-gal luminescence, 2 h
# Method in brief: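 Translocation of GR-ED fusion to nuclear EA restores b-gal, read by luminescence after 1 h room-temperature detection. Engineered CHO-K1 biosensor cells, 1,000/well, exposed 2 h at 37 C to titrations up to 46 uM final.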
# [6] = target: Mitogen-activated protein kinase 10 (Mus musculus) (UniProt Q61831); assay: JNK3 AlphaScreen Assay (AID 530; active = well fitted curve in either direction with a large enough effect, not every such curve was filed as active;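 also: kinase came from lysate of stimulated human HepG2 cells; signal reports phosphorylation of biotinylated GST-cJun 1-79 at Ser73 with 10 µM ATP; % is scaled to controls: 0 for no effect and ±100 for the full control effect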)
# Method in brief: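 Room-temperature AlphaScreen kinase assay; pre-activated HepG2 lysate as JNK3 source, biotin-GST-cJun(1-79) substrate, 10 uM ATP, compound 15 min preincubation.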
# [7] = target: 3',5'-cyclic-AMP phosphodiesterase 4B (Homo sapiens) (UniProt Q07343); assay: qHTS Assay for Inhibitors of PDE-IV (AID 607; active = well fitted activation curve with a large enough effect in the main read-out, with a control signal flat, not every such curve was filed as active; also: % of control where 0% means no effect)
# Sequence of 3',5'-cyclic-AMP phosphodiesterase 4B (Homo sapiens) (Q07343 whole entry, looked up): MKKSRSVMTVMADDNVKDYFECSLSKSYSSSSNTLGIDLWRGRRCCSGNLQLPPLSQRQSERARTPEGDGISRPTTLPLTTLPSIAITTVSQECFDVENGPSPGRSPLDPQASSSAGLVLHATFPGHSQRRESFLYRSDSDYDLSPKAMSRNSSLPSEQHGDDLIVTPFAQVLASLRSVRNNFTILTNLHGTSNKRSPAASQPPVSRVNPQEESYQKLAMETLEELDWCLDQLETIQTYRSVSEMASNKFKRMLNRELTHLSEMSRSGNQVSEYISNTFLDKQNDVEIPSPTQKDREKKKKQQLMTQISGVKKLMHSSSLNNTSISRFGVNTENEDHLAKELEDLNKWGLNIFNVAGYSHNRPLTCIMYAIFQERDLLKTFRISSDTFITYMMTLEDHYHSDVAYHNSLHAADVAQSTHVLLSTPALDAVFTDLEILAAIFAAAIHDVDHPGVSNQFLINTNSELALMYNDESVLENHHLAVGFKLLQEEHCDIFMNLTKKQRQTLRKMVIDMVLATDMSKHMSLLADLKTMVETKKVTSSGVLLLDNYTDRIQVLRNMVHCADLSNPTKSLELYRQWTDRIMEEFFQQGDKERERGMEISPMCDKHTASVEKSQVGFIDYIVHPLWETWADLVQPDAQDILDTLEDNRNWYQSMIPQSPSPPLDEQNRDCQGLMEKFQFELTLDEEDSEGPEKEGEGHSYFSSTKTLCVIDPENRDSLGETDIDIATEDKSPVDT
# Method in brief: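 Cell-based read-out of cAMP via a modified cyclic nucleotide-gated channel and membrane potential dye (535/590 nm) in HEK293 cells expressing PDE4 endogenously. Compounds tested up to 22.9 uM final; 100 uM RO 20-1724 reference.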
# [8] = qHTS Assay for Lipid Storage Modulators (AID 1519; calls by dose curve); conditions: Drosophila S3 cells, BODIPY lipid droplet/cell ratio, laser cytometry, cells loaded with oleic acid; for activity change, negative = inhibition: at 57.5 µM (top of the series)
# Method in brief: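 Cells seeded at 5,000 per well were treated with compounds over a concentration series and loaded with oleic acid (400 uM, as added). Lipid droplet fluorescence (488 nm excitation, 500-530 nm channel) was read by laser-scanning cytometry and normalized to 20 uM Triacsin C.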
# [9] = target: Dual specificity protein kinase CLK4 (Homo sapiens) (UniProt Q9HAZ1); assay: qHTS Assay for Inhibitors of CDC-like Kinase 4 (Kinase-Glo Assay) (AID 1770); also: nearly all actives have a fitted effect of over 65% in size; also: potency is read from the fitted curve at half-maximal effect
# Sequence of Dual specificity protein kinase CLK4 (Homo sapiens) (Q9HAZ1 whole entry, looked up): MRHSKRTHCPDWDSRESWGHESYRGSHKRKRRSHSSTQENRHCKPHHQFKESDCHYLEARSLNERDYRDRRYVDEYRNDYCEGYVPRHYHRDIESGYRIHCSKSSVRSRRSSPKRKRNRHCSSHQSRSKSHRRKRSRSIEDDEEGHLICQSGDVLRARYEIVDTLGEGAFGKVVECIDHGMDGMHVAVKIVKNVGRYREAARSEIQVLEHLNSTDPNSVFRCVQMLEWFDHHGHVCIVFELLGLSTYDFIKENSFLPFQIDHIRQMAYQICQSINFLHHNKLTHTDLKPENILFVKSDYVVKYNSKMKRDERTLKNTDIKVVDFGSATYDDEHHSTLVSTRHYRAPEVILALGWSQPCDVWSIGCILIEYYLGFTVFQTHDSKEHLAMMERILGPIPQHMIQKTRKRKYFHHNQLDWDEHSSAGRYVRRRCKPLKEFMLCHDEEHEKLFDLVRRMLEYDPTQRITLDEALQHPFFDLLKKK
# Method in brief: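 Luminescent ATP-depletion read-out (Kinase-Glo) after 4.5 h room-temperature reaction of Clk4 (25 nM final) with RS peptide (100 uM) and ATP (1 uM), pH 7.5 Tris buffer with MgCl2 and DTT.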
# [10] = target: Dual specificity protein kinase CLK4 (Homo sapiens) (UniProt Q9HAZ1); assay: qHTS Assay for Inhibitors of CDC-like Kinase 4 (ADP-FP Assay) (AID 1795); also: nearly all actives have a fitted effect of over 60% in size; also: potency is read from the fitted curve at half-maximal effect
# Method in brief: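 Kinase activity was measured as ADP production using Transcreener orange tracer (4 nM) and ADP antibody (1 ug/mL) fluorescence polarization, with ADP calculated from a calibration curve. The 1 h reaction contained 6.25 nM Clk4, 1 uM ATP and 100 uM RS peptide at pH 7.5 with Mg2+.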
# [11] = target: Ubiquitin carboxyl-terminal hydrolase 1 (Homo sapiens) (UniProt O94782); assay: Inhibitors of USP1/UAF1: Pilot qHTS (AID 504865);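 also: rhodamine fluorescence freed from ubiquitin-rhodamine substrate followed over time; top concentration of the series differs between compounds; % is scaled to controls: 0 for no effect and ±100 for the full control effect; nearly all actives have a fitted effect of over 35% in size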
# Sequence of Ubiquitin carboxyl-terminal hydrolase 1 (Homo sapiens) (O94782 whole entry, looked up): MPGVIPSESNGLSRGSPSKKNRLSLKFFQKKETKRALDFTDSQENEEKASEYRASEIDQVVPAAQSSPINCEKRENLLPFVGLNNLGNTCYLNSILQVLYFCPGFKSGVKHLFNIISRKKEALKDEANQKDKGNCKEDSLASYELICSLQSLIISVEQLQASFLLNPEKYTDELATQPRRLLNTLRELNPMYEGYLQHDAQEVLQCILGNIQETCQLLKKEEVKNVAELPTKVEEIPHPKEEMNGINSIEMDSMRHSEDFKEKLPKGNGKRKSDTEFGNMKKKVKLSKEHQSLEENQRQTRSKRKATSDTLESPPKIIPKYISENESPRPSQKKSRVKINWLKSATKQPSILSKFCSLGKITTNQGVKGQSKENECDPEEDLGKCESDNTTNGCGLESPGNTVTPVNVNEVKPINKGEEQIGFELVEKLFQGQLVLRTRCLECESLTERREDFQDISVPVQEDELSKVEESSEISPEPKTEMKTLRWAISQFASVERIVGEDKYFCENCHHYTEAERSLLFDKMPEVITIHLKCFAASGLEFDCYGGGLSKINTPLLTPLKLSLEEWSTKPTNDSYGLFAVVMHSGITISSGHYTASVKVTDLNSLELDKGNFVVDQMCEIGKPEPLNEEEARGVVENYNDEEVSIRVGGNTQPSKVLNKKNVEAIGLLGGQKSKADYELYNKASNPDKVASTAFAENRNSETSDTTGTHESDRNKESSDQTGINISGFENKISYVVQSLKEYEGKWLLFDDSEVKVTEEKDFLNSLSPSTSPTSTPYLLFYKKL
# Method in brief: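 Deubiquitinase activity followed as kinetic rhodamine fluorescence release from 150 nM Ub-Rho. 1 nM USP1/UAF1 with compound, after 15 min room-temperature preincubation, in HEPES pH 7.8 buffer containing TCEP, EDTA, BSA and Tween-20.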
# [12] = Primary qHTS for small molecule stabilizers of the endoplasmic reticulum resident proteome: Secreted ER Calcium Modulated Protein (SERCaMP) assay (AID 1508630); also: % is scaled to controls: 0 for no effect and ±100 for the full control effect
# Method in brief: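 GLuc-SERCaMP-expressing SH-SY5Y cells, pretreated 16 h with compound, are challenged with thapsigargin to empty ER calcium stores; after 4 h, coelenterazine is added directly to the medium and luminescence is imaged.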
# [13] = AP1 Signaling Pathway (AID 357; active = well fitted curve in either direction with a large enough effect, not every such curve was filed as active; also: % is scaled to controls: 0 for no effect and ±100 for the full control effect); conditions: ME-180 (cervical carcinoma) AP-1-bla reporter, EGF-induced, beta-lactamase ratio, 5 h; at 7.69 µM (top of the series) unless noted
# Method in brief: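 AP-1-bla ME-180 cells with beta-lactamase reporter under AP-1 response element, stimulated with EC50 EGF; compounds titrated, 5 hours at 37 degrees Celsius. CCF4 read at 460/530 nm ratio; positive and negative modulators judged by AC50.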
# [14] = target: Cytochrome P450 1A2 (Homo sapiens) (UniProt P05177); assay: p450-cyp1a2 (AID 410; calls by dose curve; also: potency is read from the fitted curve at half-maximal effect)
# Sequence of Cytochrome P450 1A2 (Homo sapiens) (P05177 whole entry, looked up): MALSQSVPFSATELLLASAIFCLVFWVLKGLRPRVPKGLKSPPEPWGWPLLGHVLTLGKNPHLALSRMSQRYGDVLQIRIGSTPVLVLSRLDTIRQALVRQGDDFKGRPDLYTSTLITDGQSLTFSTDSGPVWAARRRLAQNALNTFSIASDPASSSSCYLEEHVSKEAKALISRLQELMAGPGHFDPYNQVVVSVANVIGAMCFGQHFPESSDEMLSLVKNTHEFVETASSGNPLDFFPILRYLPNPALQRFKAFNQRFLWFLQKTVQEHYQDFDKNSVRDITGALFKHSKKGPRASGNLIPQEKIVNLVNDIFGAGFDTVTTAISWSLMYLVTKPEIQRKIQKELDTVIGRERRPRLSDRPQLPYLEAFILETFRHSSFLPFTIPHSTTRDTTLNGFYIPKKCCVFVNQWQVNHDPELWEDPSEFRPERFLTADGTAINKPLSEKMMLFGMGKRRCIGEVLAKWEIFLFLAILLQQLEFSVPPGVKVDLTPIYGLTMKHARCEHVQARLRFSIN
# Method in brief: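 Inhibition was calculated relative to 57 uM furafylline (full inhibition). The reaction used human CYP1A2 at 20nM with Luciferin-ME at its Km, 100uM, driven by an NADPH-regenerating system for 60 min at room temperature.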
# [15] = target: Cytochrome P450 3A4 (Homo sapiens) (UniProt P08684); assay: qHTS Assay for Inhibitors and Substrates of Cytochrome P450 3A4 (AID 884); also: potency is read from the fitted curve at half-maximal effect; nearly all actives have a fitted effect of over 50% in size
# Sequence of Cytochrome P450 3A4 (Homo sapiens) (P08684 whole entry, looked up): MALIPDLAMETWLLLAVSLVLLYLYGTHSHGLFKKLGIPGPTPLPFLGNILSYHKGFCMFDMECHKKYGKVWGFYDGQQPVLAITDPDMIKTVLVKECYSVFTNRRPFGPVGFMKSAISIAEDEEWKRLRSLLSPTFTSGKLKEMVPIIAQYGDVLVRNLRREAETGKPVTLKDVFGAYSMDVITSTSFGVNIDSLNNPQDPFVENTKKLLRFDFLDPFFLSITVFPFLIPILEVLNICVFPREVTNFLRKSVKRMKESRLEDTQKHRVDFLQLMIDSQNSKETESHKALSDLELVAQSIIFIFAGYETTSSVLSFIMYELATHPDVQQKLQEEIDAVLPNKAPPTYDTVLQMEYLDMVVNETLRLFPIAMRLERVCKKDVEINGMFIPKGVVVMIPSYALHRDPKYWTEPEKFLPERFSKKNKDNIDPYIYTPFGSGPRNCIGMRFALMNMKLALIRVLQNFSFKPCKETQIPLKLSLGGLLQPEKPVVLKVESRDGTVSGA
# Method in brief: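 20 nM human CYP3A4 with 25 uM Luciferin-PPXE (at KM) in 200 mM KPO4, preincubated 10 min with compound; NADPH regeneration started a 60 min RT reaction. Luciferin detected by luminescence, normalized to 57 uM ketoconazole as full inhibition.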
# [16] = target: Cytochrome P450 3A4 (Homo sapiens) (UniProt P08684); assay: qHTS Assay for Activators of Cytochrome P450 3A4 (AID 885); also: nearly all actives have a fitted effect of over 65% in size
# Method in brief: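 Signal was normalized against complete inhibition by 57 uM ketoconazole. The reaction used 20nM CYP3A4 with 25uM Luciferin-PPXE, 10-min compound preincubation and a 60-min NADPH-supported step at RT.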
# [17] = measured here: cell count channel max response
# [18] = measured here: lipid channel max response
SMILES,Potency [1],"activity change, negative = inhibition [2]","activity, negative = inhibition [3]",Potency [4],Potency [5],outcome [6],Potency [7],"activity change, negative = inhibition [8]","max response [8, 17] [%]","max response [8, 18] [%]",Potency [9],Potency [10],Potency [11],Potency [12],"activity change, negative = inhibition [13]",Potency [14],Potency [15],Potency [16]
COc1ccc(-c2nc3cnc(Oc4cccc(Cl)c4)nc3n(C3CC3)c2=O)cc1,> 11.4 µM (inactive),-3.56% (inactive),15% (inactive),> 9.22 µM (inactive),> 46 µM (inactive),inactive,inactive,-3.67% (inactive),-15.3,-19.7,inactive,inactive,inactive,inactive,,,,
Cc1cnc(CNc2cc(-c3cccc(NS(C)(=O)=O)c3)ncn2)cn1,> 11.4 µM (inactive),-0.447% (inactive),-0.385% (inactive),> 46 µM (inactive),> 46 µM (inactive),inactive,inactive,5.3% (inactive),37.3,40.2,25.1 µM (active),,inactive,inactive,20.7% (inactive),,,
CNc1ncnc2ccc(-c3ccccc3CN(C)C)cc12,> 11.4 µM (inactive),-2.46% (inactive),-1.81% (inactive),,> 46 µM (inactive),inactive,inactive,4.45% (inactive),6.85,10.7,25.1 µM (active),,inactive,inactive,-22.5% (inactive),3.16 µM (active),7.94 µM (active),
CN(C)c1ccc(-c2ccc3ncnc(-n4ccnc4)c3c2)cc1,> 11.4 µM (inactive),,-10% (inactive),> 46 µM (inactive),,inactive,inactive,7.19% (inactive),4.81,9.84,3.16 µM (active),,inactive,inactive,,0.316 µM (active),,inactive
CS(=O)(=O)Nc1cccc(-c2ccc3ncnc(NC4CCNCC4)c3c2)c1,> 11.4 µM (inactive),0.249% (inactive),4.8% (inactive),> 46 µM (inactive),> 46 µM (inactive),inactive,inactive,4.99% (inactive),3.42,11,11.2 µM (active),11.2 µM (active),inactive,inactive,6.55% (inactive),,,
Cc1cnc(CNc2ncncc2-c2cccc(C#N)c2)cn1,> 11.4 µM (inactive),1.24% (inactive),9.2% (inactive),> 46 µM (inactive),> 46 µM (inactive),inactive,inactive,8.03% (inactive),20.9,25.3,28.2 µM (active),,inactive,inactive,15% (inactive),12.6 µM (active),2 µM (active),inactive

# — PubChem BioAssay (NCATS)
